ugtP null kill = kills S. aureus RN4220 lacking UgtP. S. aureus RN4220 ugtP deletion, OD600 growth, 16 h. growth inhibition, % (test concentration not listed). 330,000 tested, 0.54% active. AID 1259309; in the data active = growth inhibition above about 68%
Mtb bLac sens = beta-lactam sensitization of Mtb H37Rv | M. tuberculosis H37Rv growth with meropenem, percent inhibition | inhibition, % at 25 µM | 330,000 tested, 0.27% active | AID 434955; call rule not given here;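 note: growth measured after seven days incubation then overnight dye step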
CCHF vOTU inh-1 = blocks the CCHF virus ovarian tumor domain protease; CCHFV vOTU protease, Pep-AMC fluorescence; inhibition, % at 11.5 µM; 370,000 tested, 0.55% active
MazEF act = activators of E. coli MazEF toxin-antitoxin RNase; P0AE70; FAM/BHQ RNA-DNA oligo cleavage fluorescence, 5 h; activation, % at 20 µM; 350,000 tested, 0.32% active; in the data active = activation above about 50%
Target sequence (P0AE70 whole entry, looked up): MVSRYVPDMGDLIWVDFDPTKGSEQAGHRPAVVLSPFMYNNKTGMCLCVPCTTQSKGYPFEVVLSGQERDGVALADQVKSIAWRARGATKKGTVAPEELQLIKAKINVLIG
SARS 3CLpro inh = SARS-CoV 3CLpro protease inhibition; inhibition, % at 6 µM; recombinant SARS-CoV 3CLpro, quenched FRET peptide cleavage; P0C6X7; 290,000 tested, 0.14% active; in the data active = inhibition above about 12%
RN4220 kill = kills Staphylococcus aureus RN4220. S. aureus RN4220 growth, OD600, 16 h. inhibition, % (concentration not given with the values). 330,000 tested, 0.33% active. AID 1259311; in the data active = inhibition above about 85%
CCHF vOTU inh-2 = CCHFV vOTU protease inhibition, confirmation; 1,900 tested, 17% active; Recombinant CCHFV vOTU, Pep-AMC fluorescence; shares compounds with CCHF vOTU inh-1; inhibition, % at 11.5 µM; AID 686976
Each line names hits and unclear results; the compound was inactive in the other large screens (follow-up assays come after a bar, where shown); ! = a repeat was not active. Compounds with a hit are over-represented: about 1.3% of the library has one in this group of screens. Cut-off read from the data, not from the text of the source, unless noted: active = inhibition above about 30%; inactive = the rest.

COc1cccc2c1C(=N)c1c(O)c3c(c(O)c1C2=O)CC(O)(C(C)=O)CC3OC1CC(N)C(O)C(C)O1 (configuration not stated)	none (no result: ugtP null kill, Mtb bLac sens, CCHF vOTU inh-1, SARS 3CLpro inh, RN4220 kill)
COC(=O)CCC(=O)Nc1ccc(Cl)c(Cl)c1	none
N#CCCN(C(=O)COC(=O)CCc1c[nH]c2ccccc12)c1ccccc1	CCHF vOTU inh-1 36 (no result: SARS 3CLpro inh) | CCHF vOTU inh-2 inactive
COc1cccc(/C=c2\s/c(=C/C(=O)c3ccc(C)cc3)[nH]c2=O)c1OC	none (no result: ugtP null kill, RN4220 kill)
O=S(=O)(Nc1cc(Sc2cccc3cccnc23)c(O)c2ccccc12)c1ccc(F)cc1	CCHF vOTU inh-1 83 | CCHF vOTU inh-2 inactive
C(=Cc1ccccc1)CN1CCN(C(c2ccccc2)c2ccccc2)CC1	none (no result: Mtb bLac sens, CCHF vOTU inh-1, MazEF act, SARS 3CLpro inh)
COc1ccc(C(=O)C2CCCN(C(=O)c3cccc(N4CCCC4=O)c3)C2)cc1OC (configuration not stated)	CCHF vOTU inh-1 35 (no result: Mtb bLac sens) | CCHF vOTU inh-2 inactive
Cc1ccc(S(=O)(=O)N2[C@@H](c3ccc(C(C)(C)C)cc3)C(C(=O)O)=CC[C@H]2c2ccc3c(c2)OCO3)cc1	CCHF vOTU inh-1 30 (no result: SARS 3CLpro inh) | CCHF vOTU inh-2 inactive
O=C(NN=C1CCCc2ccccc21)c1cccc([N+](=O)[O-])c1	none (no result: Mtb bLac sens, CCHF vOTU inh-1, MazEF act, SARS 3CLpro inh)
COc1cc(C(c2c(C)[nH]n(-c3ccccc3)c2=O)c2c(C)[nH]n(-c3ccccc3)c2=O)cc(OC)c1OC	CCHF vOTU inh-1 80 | CCHF vOTU inh-2 inactive
O=C1NC(=S)S/C1=C\c1cc(Cl)cc(Cl)c1O	CCHF vOTU inh-1 30 (no result: Mtb bLac sens, SARS 3CLpro inh) | CCHF vOTU inh-2 inactive
CCCc1sc(N)nc1-c1ccc(C)cc1	CCHF vOTU inh-1 33 | CCHF vOTU inh-2 inactive
COc1ccc(C2NC(=S)N(c3ccccc3)C(C)=C2C(=O)Nc2ccccc2)cc1 (configuration not stated)	none
CC1CN(C(C)C)C(=S)N(c2ccccc2)C1=O (configuration not stated)	none (no result: Mtb bLac sens, SARS 3CLpro inh)
CCn1cc(C=NNC(=O)c2ccccc2Cl)cn1	none (no result: Mtb bLac sens, CCHF vOTU inh-1, MazEF act, SARS 3CLpro inh)
Cc1cccc(Nc2nc(N)c([N+](=O)[O-])c(NCc3ccco3)n2)c1	none
COc1cccc2c1C(=O)c1c(O)c3c(c(O)c1C2=O)C[C@](O)(C(C)=O)C[C@H]3O[C@@H]1C[C@@H](N)[C@@H](O)[C@@H](C)O1	CCHF vOTU inh-1 31 (no result: ugtP null kill, SARS 3CLpro inh, RN4220 kill) | CCHF vOTU inh-2 inactive
C/C(Cl)=C\Cn1c(N2CCCCCC2)nc2c1c(=O)n(C)c(=O)n2C	CCHF vOTU inh-1 31 | CCHF vOTU inh-2 inactive
CC1=C(C(=O)Nc2ccc([N+](=O)[O-])cc2)C(c2cccc(C(F)(F)F)c2)NC(=S)N1c1ccccc1 (configuration not stated)	CCHF vOTU inh-1 31 | CCHF vOTU inh-2 inactive
COc1cc(C(=O)NN=Cc2sc(N3CCOCC3)nc2-c2ccccc2)cc(OC)c1OC	none (no result: Mtb bLac sens, CCHF vOTU inh-1, MazEF act, SARS 3CLpro inh)
COc1cc2c(cc1OC)-c1c(OC)c(OC)cc3c1C(C2)N(C)CC3 (configuration not stated)	CCHF vOTU inh-1 38 | CCHF vOTU inh-2 51
O=C(NCCCn1ccnc1)c1noc2c1CCc1ccccc1-2	CCHF vOTU inh-1 39 | CCHF vOTU inh-2 inactive
C(=NN=C(NN=Cc1cccs1)NN=Cc1cccs1)c1cccs1	CCHF vOTU inh-1 33 (no result: Mtb bLac sens, SARS 3CLpro inh) | CCHF vOTU inh-2 inactive
c1cnc(SCCOc2cccc3ccccc23)nc1	none
O=c1[nH]ncc(N/N=C\c2ccncc2)c1Cl	CCHF vOTU inh-1 34.2 (no result: ugtP null kill, RN4220 kill) | CCHF vOTU inh-2 inactive
CCCN(CC(=O)Nc1ccccc1OC)C(=O)c1ccc2[nH]c3c(c2c1)CC(C)CC3 (configuration not stated)	CCHF vOTU inh-1 38 (no result: SARS 3CLpro inh) | CCHF vOTU inh-2 inactive
COc1ccc(C2C=CCN(S(=O)(=O)C=Cc3ccccc3)CC(=O)N2Cc2ccc(F)cc2)cc1 (configuration not stated)	none (no result: Mtb bLac sens, CCHF vOTU inh-1, MazEF act, SARS 3CLpro inh)
O=C(O)c1ccc(NC2=C/C(=N/S(=O)(=O)c3ccccc3)c3ccccc3C2=O)cc1	CCHF vOTU inh-1 108.5 (no result: ugtP null kill, Mtb bLac sens, RN4220 kill) | CCHF vOTU inh-2 113.4
CCCn1c(N)c(N(CCOC)C(=O)c2ccccc2F)c(=O)[nH]c1=O	none
CCCCn1c(N)c(N(CC(C)C)C(=O)CSc2nn(-c3ccc(F)cc3)c(=S)s2)c(=O)[nH]c1=O	CCHF vOTU inh-1 38 (no result: Mtb bLac sens, SARS 3CLpro inh) | CCHF vOTU inh-2 inactive
COc1cc(Cl)c(C)cc1NC(=O)CN1C(=O)C2CCCCC2C1=O (configuration not stated)	CCHF vOTU inh-1 31.9 (no result: SARS 3CLpro inh) | CCHF vOTU inh-2 inactive
CC(C)Cc1ccc(C(C)C(=O)Nc2ccc(O)cc2)cc1 (configuration not stated)	CCHF vOTU inh-1 30 | CCHF vOTU inh-2 inactive
N#CCCN(C(=O)COC(=O)CCc1ccccc1)c1ccccc1	none (no result: ugtP null kill, RN4220 kill)
O=C(O)C1=CC(c2ccc(F)cc2)CC(OCc2ccc(CO)cc2)O1 (configuration not stated)	none (no result: Mtb bLac sens, CCHF vOTU inh-1, MazEF act, SARS 3CLpro inh)
CCOC(=O)C1(CCCc2ccccc2)CCN(C(=O)CSC)CC1	none
Cc1ccc(-c2nc3ccc(Cl)cn3c2Cc2ccccc2C(F)(F)F)cc1	CCHF vOTU inh-1 31.7 (no result: ugtP null kill, Mtb bLac sens, MazEF act, SARS 3CLpro inh, RN4220 kill) | CCHF vOTU inh-2 inactive
CC1=C(N2CC2)C(=O)C(CO)=C(N2CC2)C1=O	CCHF vOTU inh-1 35.5 (no result: ugtP null kill, Mtb bLac sens, SARS 3CLpro inh, RN4220 kill) | CCHF vOTU inh-2 inactive
Cc1[nH]c2ccccc2c1/C=N/Nc1nncn1N	CCHF vOTU inh-1 113 (no result: ugtP null kill, RN4220 kill) | CCHF vOTU inh-2 inactive
CC(=O)N(c1ccccc1C)c1ccccc1C	CCHF vOTU inh-1 33.6 (no result: Mtb bLac sens, SARS 3CLpro inh) | CCHF vOTU inh-2 inactive
Cc1ccc(Cn2ccc(=O)c(OCc3c(Cl)cccc3Cl)c2C)cc1	CCHF vOTU inh-1 30 | CCHF vOTU inh-2 inactive
C[C@H]1CCC(=O)N([C@H](COc2ccccc2)Cc2ccccc2)CC1	CCHF vOTU inh-1 31 (no result: ugtP null kill, RN4220 kill) | CCHF vOTU inh-2 inactive
CC(C)Cc1ccc(C(C)C(=O)Nc2cccnc2)cc1 (configuration not stated)	none
CN1CCc2nc(SCC(=O)Nc3cccc(F)c3)c(C#N)c(-c3cccs3)c2C1	none
COC(=O)[C@]12C[C@H](CC(=O)NCCCCc3ccccc3)C(=O)N(CCC3=CCCCC3)C1=C[C@H](C(C)C)O[C@@H]2C1CC1	CCHF vOTU inh-1 37 (no result: ugtP null kill, Mtb bLac sens, MazEF act, SARS 3CLpro inh, RN4220 kill) | CCHF vOTU inh-2 inactive
Fc1ccc(NC(=S)Nc2cccc3cnccc23)cc1	CCHF vOTU inh-1 50 | CCHF vOTU inh-2 65
COc1cccc2cc(C(=O)Nc3cc(C)cc(C)c3)c(=NNS(=O)(=O)c3ccccc3)oc12	none (no result: Mtb bLac sens, CCHF vOTU inh-1, MazEF act, SARS 3CLpro inh)
Nc1ccc2nc3c(=O)n(CCc4ccccc4)c(=O)[nH]c3nc2c1	none
COc1ccccc1N(C(C)=O)C1=C(Cl)C(=O)c2ccccc2C1=O	CCHF vOTU inh-1 91 (no result: ugtP null kill, Mtb bLac sens, SARS 3CLpro inh, RN4220 kill) | CCHF vOTU inh-2 83
CC12CCC(C(=NO)C1=O)C2(C)C (configuration not stated)	CCHF vOTU inh-1 36 (no result: Mtb bLac sens, SARS 3CLpro inh) | CCHF vOTU inh-2 inactive
Cc1ccc(Cl)cc1NC1=C/C(=N\S(=O)(=O)c2cccs2)c2ccccc2C1=O	CCHF vOTU inh-1 95.9, RN4220 kill 90.3! | CCHF vOTU inh-2 95.4
Cn1c(SCc2ccccc2)nc(C(F)(F)F)cc1=O	none
COc1ccc(C=NNC(=O)c2ccc([N+](=O)[O-])c(C)c2)cc1COc1ccccc1C(N)=O	none (no result: Mtb bLac sens, CCHF vOTU inh-1, MazEF act, SARS 3CLpro inh)

Screens (PubChem BioAssay)
